HGIII-sPLA2 inh: Inhibits HGIII-sPLA2 liposome hydrolysis, primary screen; QFRET BODIPY PC-A2 liposome hydrolysis, fluorescence; inhibition, % at 12.2 µM; actives 0.56% (n = 370,000);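 active = inhibition above mean plus 3 SD of compounds lying within the high and low control bounds, cut at about 19% in these data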;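 note: 0% = median of test compound wells and 100% = no enzyme DMSO wells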
GRIN3A LBD mod: modulators (binders) of human NR3A ligand-binding domain | NR3A LBD differential scanning fluorimetry, Tm shift; 0% = protein alone, 100% = glycine-bound protein | Tm shift relative to glycine control, % at 25 µM | actives 2.5% (n = 340,000);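 active = melting temperature shift of at least 10% of the positive control shift, at one fixed dose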
FAS-TE inh: FAS thioesterase (human) inhibition; P49327; recombinant FAS-TE, OMFH fluorogenic substrate, fluorescence endpoint; inhibition, % at 15 µM; actives 0.67% (n = 360,000); AID 602261;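 active = compounds whose normalised, plate-corrected inhibition of enzyme fluorescence in the single-dose primary screen is 50% or more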;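 note: 0% = DMSO with enzyme and 100% = substrate without enzyme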
ADAM10 inh: inhibitors of human ADAM10; O14672; recombinant ADAM10, EDANS/DABCYL FRET peptide cleavage, 3 h; inhibition, % at 7 µM; actives 0.62% (n = 370,000);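 active = inhibition above a per-campaign cutoff equal to the mean of compounds falling between control-based bounds plus 3 SD, cut at about 20% in these data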;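 note: 0% = DMSO wells while the 100% control is not disclosed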
ADAM17 inh: inhibits human ADAM17 | P78536 | recombinant ADAM17, EDANS/DABCYL FRET peptide cleavage | inhibition, % at 6.95 µM | actives 0.83% (n = 370,000);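 active = inhibition above the mean of compounds lying between control limits plus 3 SD, set per campaign, cut at about 8.5% in these data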;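 note: 0% = DMSO-only wells as the low control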
ADAM10 confirm: human ADAM10 inhibition, confirmation | inhibition, % at 6.95 µM | actives 1% (n = 2,100) | shares compounds with ADAM10 inh | AID 743208 | ADAM10 QFRET peptide cleavage, EDANS fluorescence;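 active = inhibition above about 20% chosen separately for each screening run, limit read from the data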;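 note: 0% = DMSO wells and 100% = marimastat wells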
ADAM17 counter: counter-screen for ADAM10 exosite inhibitors: inhibitors of human ADAM17; shares compounds with ADAM10 inh; ADAM17 QFRET peptide cleavage, EDANS fluorescence; inhibition, % at 6.95 µM; actives 0.5% (n = 2,100); AID 743214;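 active = mean triplicate inhibition above the solvent-only control wells' mean plus 3 SD, cut at about 12% in these data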;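 note: 0% = DMSO wells and 100% = marimastat wells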
ADAM10 ctr: inhibits human ADAM10 in ADAM17 exosite counter-screen. shares compounds with ADAM17 inh. recombinant ADAM10, EDANS/DABCYL FRET peptide cleavage, 3 h. inhibition, % at 6.95 µM. actives 47% (n = 2,900);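 active = mean inhibition over the triplicate runs exceeds the activity threshold set in the earlier primary screen, cut at about 20% in these data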;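 note: 0% = DMSO wells and 100% = marimastat wells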
ADAM17 confirm: confirmation of inhibitors of human ADAM17; shares compounds with ADAM17 inh; recombinant ADAM17, EDANS/DABCYL QFRET peptide cleavage; inhibition, % at 6.95 µM; actives 65% (n = 2,900); AID 743257;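 active = mean inhibition across replicates above the hit cutoff set in the primary screen, cut at about 8.5% in these data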;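 note: 0% = DMSO wells and 100% = marimastat wells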
Active calls of the source: *; · = not tested or not shown. Only some compounds are listed: those with a hit (about 4.3% of all), similar ones and a draw of the others.

SMILES	HGIII-sPLA2 inh	GRIN3A LBD mod	FAS-TE inh	ADAM10 inh	ADAM17 inh	ADAM10 confirm	ADAM17 counter	ADAM10 ctr	ADAM17 confirm
Brc1ccc(CN2CCN(c3ncc(Cc4ccccc4)cn3)CC2)cc1	-3	·	·	-11	-7	·	·	·	·
CCOc1ccccc1NC(=O)COC(=O)C(CC)c1ccccc1 (configuration not stated)	-5	0	27	22*	11*	2	0	16	5
Cc1ccc(NC(=O)O/N=C/c2ccc(Br)cc2)cc1	-2	6	3	0	-1	·	·	·	·
CCOc1ccccc1NC(=O)NNC(=O)CCn1nc(C)c([N+](=O)[O-])c1C	-2	·	·	-2	4	·	·	·	·
COc1ccc(NC(=O)COC(=O)c2c3c(nc4ccccc24)CCCC3)cc1	-12	-10	14	19	3	·	·	·	·
O=C(COC(=O)c1cccc(NS(=O)(=O)c2ccc(F)c(F)c2)c1)NC(=O)NC1CCCCC1	-73	23*	17	28*	13*	7	2	18	10*
C=CC[C@@H](CC(=O)N[C@@H](CO)Cc1ccccc1)C(=O)N[C@H](COC(=O)[C@@H](CC=C)Cc1ccc(F)cc1)Cc1c[nH]c2ccccc12	-102	-2	6	12	7	·	·	·	·
C=CCC[C@H](Cc1ccc(F)cc1)C(=O)OC[C@@H](Cc1c[nH]c2ccccc12)NC(=O)[C@@H](CC=C)CC(=O)N[C@@H](CO)Cc1ccccc1	-72	16*	16	22*	11*	9	2	8	7
NC(=O)[C@@H]1CC2(CC(c3cccc(NC(=O)CC(c4ccccc4)c4ccccc4)c3)=NO2)CN1C(=O)c1ccc(Cl)cc1 (some centres not stated)	-59	6	33	23*	11*	14	4	45*	21*
Cc1ccccc1-c1noc(-c2ccc(O)cc2)n1	-51	10	13	33*	13*	2	0	19	12*
Cc1ccc(C(c2cc(Cl)c3cccnc3c2O)N2CCN(C)CC2)cc1 (configuration not stated)	·	9	-3	·	·	·	·	·	·
COc1ccccc1CNS(=O)(=O)c1cc(-c2cc(C)no2)ccc1C(C)C	-17	-10	23	32*	11*	2	1	17	12*
CCCn1c(SCC(=O)N2c3ccccc3Sc3ccccc32)nc2ccccc21	-15	1	46	26*	10*	3	0	17	11*
COC(=O)[C@]12C[C@H](CC(=O)N3CCCCC3)C(=O)N(Cc3cccc4ccccc34)C1=C[C@H](C(C)C)O[C@@H]2C1CC1	-1	·	·	9	1	·	·	·	·
Clc1cc(Cl)c(OCc2nc(-c3ccccn3)no2)cc1Cl	13	-20	24	-12	-3	·	·	·	·
COc1cccc(OC(=O)c2ccccc2)c1OC(=O)c1ccccc1	5	0	32	27*	15*	2	2	11	8
N/C(=N\S(=O)(=O)c1cc(C(F)(F)F)cc(C(F)(F)F)c1)c1ccc(Cl)cc1	-2	19*	38	23*	9.7*	2	1	45*	19*
CCCCNC(=O)C[C@H]1C[C@@]2(C(=O)OC)C(=C[C@H](C(C)(C)C)O[C@@H]2C)N(Cc2cccc3ccccc23)C1=O	-10	·	·	29*	15*	6	2	26*	17*
CCCCOC(=O)c1ccc(NC(=O)c2c(Cl)ccc(Cl)c2OC)cc1	-12	-2	27	22*	9.3*	8	3	22*	14*

Screens (PubChem BioAssay)
